# Data as given in PubChem BioAssay.
# A number with no mark means an inactive call. The rule behind the calls is not given here.
# Assay: Pseudomonas biofilm growth suppression – PAO1 strain, BacTiter-Glo luminescence, LB-PBS, primary screen (AID 1144)
# Settings: P. aeruginosa PAO1 biofilm, 12 h, higher = more signal
row,Compound,z-score
1,C=CCN1C(=O)[C@@]2(Cc3ccccc31)N=C(c1ccc(OCCCO)cc1)O[C@H]2c1ccccc1,-0.144
2,[N-]=[N+]=Nc1ccccc1[C@@H]1OC(c2ccc(OCCCO)cc2)=N[C@]1(CCS(=O)(=O)c1ccccc1)C(N)=O,0.378
3,CN(C)C(=O)[C@@]1(CCS(=O)(=O)c2ccccc2)COC(c2ccc(OCCCO)cc2)=N1,-0.26
4,CCOC(=O)C[C@H]1[C@H](OC(=O)c2cc3ccccc3oc2=O)[C@@H](NC(=O)c2ccccc2)c2cc(OCCCO)ccc2N1C(=O)c1ccc2ccccc2n1,0.594
5,C=CCOC(=O)[C@H]1[C@@H]2C(=O)O[C@@H](c3ccccc3)[C@@H](c3ccccc3)N2[C@@H](c2ccc(OCCOC(=O)[C@H]3C[C@H]4C(=O)N[C@@H](CCCCNC(C)=O)C(=O)N4[C@H]3c3cccc(OCCO)c3)cc2)[C@]12C(=O)Nc1ccccc12,-0.292
6,CC(C)C(CO)N1C(=O)[C@@H]2C3C(=O)OCCC/C=C\[C@H]3OC23C=CCN(CCN2CCOCC2)C(=O)[C@@H]13 (stereo not given in full),0.723
7,O=C(NCCN1CCOCC1)C1N=C(c2ccc(OCCCO)cc2)N(c2ccccc2)O1 (stereo not given),1.27
8,COC(=O)[C@@]1(Cc2ccccc2)[C@H]2c3cc(C(=O)N4CCCC4)n(Cc4ccc(S(C)(=O)=O)cc4)c3C[C@H]2CN1C(=O)c1ccccc1,0.779
9,O=C1[C@@]23C=C(Br)[C@H](C[C@@H]2CCOC3)[C@@]12CO2,0.725
10,O=C(c1ccccc1)N1C(=O)[C@]2(COC(c3ccc(OCCCO)cc3)=N2)Cc2ccccc21,-0.382
11,Cc1nc2cc(Br)ccc2c(=O)o1,-1.06
12,CCCCC(CC)C(O)C1C=CC2C(=O)N(Cc3ccccc3)C(=O)C2N1n1cnnc1 (stereo not given),0.999
13,CC(C)C(O)C1C=CC2C(=O)NC(=O)C2N1Nc1ccc(Cl)cc1Cl (stereo not given),0.0631
14,COCCOC(=O)N1C(=O)[C@@]2(c3ccccc31)[C@H](c1ccc(O)cc1)N1[C@H](c3ccccc3)[C@H](c3ccccc3)OC(=O)[C@H]1[C@@H]2C(=O)Nc1nc2ccccc2s1,0.272
15,CC(C)C(=C=CC[C@@H](O)c1ccc(OCCO)cc1)C[C@@H](O)COCc1ccccc1,-0.933
16,O=C1C2C=CC(C(O)Cc3ccccc3)N(n3cnnc3)C2C(=O)N1Cc1ccccc1 (stereo not given),0.0973
17,COCCOC(=O)N1C(=O)[C@@]2(c3cc(C#Cc4ccc(OC)cc4)ccc31)[C@H](c1ccc(O)cc1)N1[C@H](c3ccccc3)[C@H](c3ccccc3)OC(=O)[C@H]1[C@@H]2C(=O)N1CCc2cc(OC)c(OC)cc2C1,-1.57
18,COc1cc2c(cc1O)C(C1CC1)N(Cc1sc3ccccc3c1Cl)CC2 (stereo not given),1.26

row,Compound,z-score
1,CC(C)C(=C=CC[C@H](O)c1ccc(OCCO)cc1)CCO,-0.596
2,CC(=O)NCCCC[C@@H]1NC(=O)[C@@H]2C[C@H](C(=O)NCCCCCNC(=O)CS)[C@H](c3cccc(OCCO)c3)N2C1=O,-0.617
3,NC(=O)NCC#Cc1ccc2c(c1)[C@]1(C(=O)N2)[C@H](c2ccc(O)cc2)N2[C@H](c3ccccc3)[C@H](c3ccccc3)OC(=O)[C@H]2[C@@H]1C(=O)O,-0.248
4,COc1cc(Br)cc(C(O)C2C=CC3C(=O)N(C)C(=O)C3N2N2CCCCC2)c1OC (stereo not given),-0.311
5,COc1ccc(CCNC(=O)[C@@H]2c3ccccc3C(=O)N(Cc3ccccc3Cl)[C@H]2c2ccc(CO)cc2)cc1,0.603
6,CCCCN1CC=CC23O[C@@H]4C=CCCOC(=O)C4[C@H]2C(=O)N(CCCCCCO)[C@@H]3C1=O (stereo not given in full),0.844
7,CCOC(=O)C[C@H]1[C@H](OC(=O)c2ccc(C(=O)c3ccccc3)cc2)[C@@H](NC(=O)c2ccccc2)c2cc(OCCCO)ccc2N1C(=O)c1ccc2ccccc2n1,0.0501
8,C=CCOC(=O)[C@H]1[C@@H]2C(=O)O[C@@H](c3ccccc3)[C@@H](c3ccccc3)N2[C@@H](c2ccc(OCCOC(=O)[C@H]3C[C@H]4C(=O)N[C@@H](CCCC[N+](C)(C)C)C(=O)N4[C@H]3c3ccc(O)cc3)cc2)[C@]12C(=O)Nc1ccc(I)cc12,-0.615
9,CC(CO)N1C(=O)[C@@H]2C3C(=O)OCCC/C=C\[C@H]3OC23C=CCN(C(C)(C)C)C(=O)[C@@H]13 (stereo not given in full),-0.818
10,CC1CC/C=C\[C@H]2OC34C=CCN(C(C)(C)C)C(=O)[C@H]3N(C(C)CO)C(=O)[C@@H]4C2C(=O)O1 (stereo not given in full),1.01
11,COc1ccc(C#Cc2ccc3c(c2)[C@]2(C(=O)N3)[C@H](C(=O)Nc3nc4ccccc4s3)[C@H]3C(=O)O[C@H](c4ccccc4)[C@H](c4ccccc4)N3[C@@H]2c2ccc(O)cc2)cc1,-0.782
12,C=CCC(OC(C)=O)[C@@H]1[C@@H](N(Cc2ccc(-c3ccccc3)cc2)C(=O)Cc2ccc(OC)cc2)c2cc(OCCCO)ccc2N1C(=O)Cc1ccc2ccccc2c1 (stereo not given in full),0.294
13,CN1C(=O)C2C=CC(C(O)C#Cc3ccccc3)N(N3CCCCC3)C2C1=O (stereo not given),-0.686
14,C=CC(=C)[C@H]1Oc2ccccc2S(=O)(=O)N2CCC[C@@H]12,1.16
15,C=CCC(OC(C)=O)[C@@H]1[C@@H](N(Cc2ccc(-c3cccc(C(F)(F)F)c3)o2)C(=O)c2ccc(C)cc2)c2cc(OCCCO)ccc2N1C(=O)Cc1ccc2ccccc2c1 (stereo not given in full),-0.568
16,COCCOC(=O)N1C(=O)[C@@]2(c3cc(C#CCC(C(=O)OC)C(=O)OC)ccc31)[C@H](C(=O)N1CCN(c3ncccn3)CC1)[C@H]1C(=O)O[C@H](c3ccccc3)[C@H](c3ccccc3)N1[C@@H]2c1ccccc1OCCO,1.13
17,CC(C)=CCCC(C)=CC(O)C1C=CC2C(=O)N(C)C(=O)C2N1Nc1ccccc1 (stereo not given),-0.545
